Experimental findings from PubChem BioAssay are described below.

Active and inactive are the calls of the source. Unless noted, no rule for the calls is given here.

A short description of assay [1]: HepG2 liver cancer cell viability effects, profiling panel, resazurin fluorescence, 24 h, PK04 Diversity Set (AID 1172). Also: test concentration not given here. The conditions noted are these: higher = more signal. (The colour change of resazurin is a common sign of viable cells or microbes.)
Assay [2] in a line: basal S. cerevisiae growth modulation, no modifier, primary screen, OD600, strain BY4716, 24 h, basal condition (AID 1173). Particulars: OD600, 24 h, higher = more signal, called active from +8 up or from −8 down.
Assay [3] can be described thus: MM1S myeloma cell viability, profiling panel, resazurin fluorescence, basal, 24 h, PK04 Diversity Set (AID 1174).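 Also: MM1S multiple myeloma cell line; test concentration not given here.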 The conditions noted are these: higher = more signal, called active from +8 up or from −8 down.
Assay [4] addresses Dihydroorotate dehydrogenase (quinone), mitochondrial (Plasmodium falciparum (isolate 3D7)) (UniProt Q08210). The assay can be described thus: PfDHODH enzyme inhibitors, primary screen, biochemical, C-terminal His tag, absorbance 600 nm (AID 1175).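 Also: recombinant parasite enzyme with a five histidine tag at its C terminus; test concentration not given here.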 Particulars: DCIP absorbance 600 nm, higher = more signal, called active from +8 up or from −8 down.
A short description of assay [5]: P. aeruginosa biofilm formation inhibitors, primary screen, strain PAO1, LB-PBS medium, absorbance 600 nm (AID 1176). Also: test concentration not given here. Particulars: P. aeruginosa PAO1 growth/biofilm, A600, 12 h; higher = more signal.
Assay [6] in a line: S. cerevisiae RM11-1a growth modifiers, primary screen, strain RM11-1a, OD600, basal, 24 h (AID 1177).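 Also: cultures grown under basal conditions with no added stressor; test concentration not given here.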 The conditions noted are these: OD600, 24 h, higher = more signal, called active from +8 up or from −8 down.
Assay [7] can be described thus: E. coli acrAB mutant growth effects, primary screen, E. coli filamentation inducers, strain DRC39, OD650, 24 h (AID 1178).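 Also: growth measured as culture turbidity by optical density at 650 nm; test concentration not given here.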 Particulars: higher = more signal, called active from +8 up or from −8 down.
The nature of assay [8]: E. coli acrAB mutant growth effects, primary screen, E. coli filamentation inducers, strain DRC39, OD650, 48 h (AID 1179).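 Also: screen aims at cell division blockers that make cells filament.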 Particulars: E. coli DRC39 delta-acrAB growth, higher = more signal, called active from +8 up or from −8 down.
Assay [9] is described as follows: RPMI8226 myeloma cell viability, profiling panel, resazurin fluorescence, basal, 24 h, PK04 Diversity Set (AID 1180).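 Also: RPMI8826 multiple myeloma cell line at 5000 cells per well; test concentration not given here.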 Particulars: higher = more signal.
The target in assay [10] is E3 ubiquitin-protein ligase XIAP (Homo sapiens) (UniProt P98170). As to the kind of experiment: XIAP binders, primary screen, biophysical, small-molecule microarray, fluorescence 635 nm (AID 1181).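 Also: score merges 667 nm emission and signal to noise over triplicate slides.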 Particulars: small-molecule microarray binding, higher = more signal.
Sequence of E3 ubiquitin-protein ligase XIAP (Homo sapiens) (P98170 whole entry, looked up): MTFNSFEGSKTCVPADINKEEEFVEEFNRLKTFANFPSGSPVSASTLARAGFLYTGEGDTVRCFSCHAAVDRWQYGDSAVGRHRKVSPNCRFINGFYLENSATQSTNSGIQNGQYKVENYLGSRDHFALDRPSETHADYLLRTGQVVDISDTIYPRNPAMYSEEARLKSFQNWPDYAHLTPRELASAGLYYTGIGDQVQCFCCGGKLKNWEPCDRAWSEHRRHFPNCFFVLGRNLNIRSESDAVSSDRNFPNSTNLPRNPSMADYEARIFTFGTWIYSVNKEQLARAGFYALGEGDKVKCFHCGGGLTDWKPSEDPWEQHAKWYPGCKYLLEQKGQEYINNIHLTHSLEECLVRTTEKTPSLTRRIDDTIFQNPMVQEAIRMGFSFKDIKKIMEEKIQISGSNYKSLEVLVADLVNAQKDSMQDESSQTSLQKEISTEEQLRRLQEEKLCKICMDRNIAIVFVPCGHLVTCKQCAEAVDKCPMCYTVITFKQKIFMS

Sequence of Dihydroorotate dehydrogenase (quinone), mitochondrial (Plasmodium falciparum (isolate 3D7)) (Q08210 whole entry, looked up): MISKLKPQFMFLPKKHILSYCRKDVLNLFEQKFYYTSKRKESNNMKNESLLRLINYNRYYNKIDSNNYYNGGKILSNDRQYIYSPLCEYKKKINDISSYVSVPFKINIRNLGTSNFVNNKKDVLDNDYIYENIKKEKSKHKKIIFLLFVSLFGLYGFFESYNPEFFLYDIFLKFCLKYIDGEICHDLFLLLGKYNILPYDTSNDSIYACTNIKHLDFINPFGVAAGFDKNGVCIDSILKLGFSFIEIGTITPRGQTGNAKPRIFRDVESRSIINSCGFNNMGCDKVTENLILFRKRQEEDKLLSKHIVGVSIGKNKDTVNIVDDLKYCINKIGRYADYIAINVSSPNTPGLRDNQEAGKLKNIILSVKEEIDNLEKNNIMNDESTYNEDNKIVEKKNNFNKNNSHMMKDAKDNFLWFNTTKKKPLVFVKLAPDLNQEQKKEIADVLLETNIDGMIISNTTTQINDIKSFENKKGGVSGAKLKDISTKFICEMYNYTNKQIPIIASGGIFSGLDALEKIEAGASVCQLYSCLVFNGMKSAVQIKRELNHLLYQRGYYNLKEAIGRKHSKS

For `CC(C)N1C(=O)[C@@]2(Cc3ccccc31)c1ccccc1C(=O)N(C1CCCCC1)[C@H]2c1ccc(CO)cc1`, the z-score is 2.02 in assay [1]; -0.536 (inactive) in [2]; 0.843 (inactive) in assay [3]; -0.255 (inactive) in [5]; -0.719 (inactive) in assay [6]; 0.589 (inactive) in assay [7]. Also, the z-score in assay [8] was 0.443 (inactive); in [9], 0.917. The composite z-score in [4] is -18.9 (active); in assay [10], -0.209.
With `C=C(C)C1C(=C)CN([C@H](CO)c2ccccc2)C1=O` (stereo not given in full), the z-score was 1.04 in [1]; -2.16 (inactive) in assay [2]; 0.267 (inactive) in assay [3]; -0.611 (inactive) in [5]; 0.229 (inactive) in assay [6]; 0.692 (inactive) in assay [7]. Moreover, the z-score in [8] is -0.829 (inactive); in assay [9] it was -0.403. Moreover, the composite z-score was -0.232 (inactive) in assay [4] and -0.11 in assay [10].
As to `O=C1C2C=CC(C(O)c3ccc(F)cc3)N(Nc3ccccc3F)C2C(=O)N1c1ccccc1` (stereo not given), the z-score was -0.395 in assay [1]; -1.9 (inactive) in [2]; -0.63 (inactive) in assay [3]; 0.599 (inactive) in assay [5]; 0.0815 (inactive) in assay [6]; -0.554 (inactive) in [7]. For the same compound, the z-score in assay [8] was -0.184 (inactive); in [9], -0.292. The composite z-score is 0.306 (inactive) in assay [4] and 0.0029 in assay [10].
Take `CC(C)C(=C=CC[C@@H](O)c1ccccc1OCCO)CCO`: the z-score is 0.61 in assay [1]; -13 (active) in assay [2]; 0.11 (inactive) in assay [3]; -0.0828 (inactive) in assay [5]; 0.413 (inactive) in assay [6]; 0.272 (inactive) in [7]. The z-score in [8] was 0.123 (inactive); in assay [9], 1.28. Further, the composite z-score in [4] is -5.28 (inactive); in assay [10], -0.318.
For the compound `C=CCOC(=O)[C@@H]1[C@H]2C(=O)O[C@H](c3ccccc3)[C@H](c3ccccc3)N2[C@H](c2ccc(OCCOC(=O)[C@@H]3C[C@@H]4C(=O)N5CCC[C@H]5C(=O)N4[C@@H]3c3ccc(O)cc3)cc2)[C@@]12C(=O)Nc1ccc(I)cc12`, the z-score was 0.339 in assay [1]; 0.155 (inactive) in assay [2]; -0.446 (inactive) in assay [3]; 2.65 (inactive) in assay [5]; -0.468 (inactive) in assay [6]; 0.65 (inactive) in assay [7]. In addition, the z-score was 1.72 (inactive) in assay [8] and 1.28 in assay [9]. The composite z-score in assay [4] is -0.326 (inactive); in assay [10] it was -0.059.
For `C[C@]1(C(=O)NC2CC2)c2ccccc2C(=O)N(Cc2cc(C(F)(F)F)cc(C(F)(F)F)c2)[C@H]1c1ccc(CO)cc1`, the z-score was 0.546 in assay [1]; -0.66 (inactive) in [2]; 0.43 (inactive) in assay [3]; -0.506 (inactive) in assay [5]; 0.558 (inactive) in assay [6]; 1.11 (inactive) in assay [7]. In addition, the z-score in assay [8] is 0.833 (inactive); in assay [9], 0.367. Besides, the composite z-score is 0.262 (inactive) in assay [4] and -0.0646 in assay [10].
With `COC(=O)[C@@]1(Cc2ccccc2)[C@H]2c3cc(C(=O)N4CCCC4)n(CC4CC4)c3C[C@H]2CN1C(=O)c1ccccc1`, the z-score in assay [1] is -1.34; in [2] it was 1.38 (inactive); in assay [3], -1.75 (inactive); in assay [5], 0.936 (inactive); in assay [6] it was 1.25 (inactive); in assay [7], -0.889 (inactive). In addition, the results for the z-score in assay [8] and in assay [9] were -1.44 (inactive) and -2.27, respectively. Also, the composite z-score is -0.0475 (inactive) in assay [4] and 0.637 in [10].
In the case of `CN(C)CCCCCCNC(=O)[C@@H]1C[C@@H]2C(=O)N[C@@H](CCCCN)C(=O)N2[C@@H]1c1cccc(OCCO)c1`, the z-score in [1] was -0.205; in [2] it was -0.707 (inactive); in assay [3], 0.364 (inactive); in assay [5], 1.29 (inactive); in [6], -2.27 (inactive); in assay [7], 0.731 (inactive). In addition, the z-score in assay [8] is -0.199 (inactive); in [9], 0.393. The results for the composite z-score in [4] and in assay [10] were -1.12 (inactive) and 3.31, respectively.
For `COc1ccc([C@H]2OC[C@@H]3CC4(CC=CC4)C(=O)N32)cc1`, the z-score is -0.876 in assay [1]; -0.897 (inactive) in assay [2]; 0.305 (inactive) in assay [3]; -0.0634 (inactive) in assay [5]; 0.504 (inactive) in assay [6]; -0.632 (inactive) in assay [7]. Moreover, the values for the z-score in assay [8] and in assay [9] were -0.688 (inactive) and 0.012, respectively. The composite z-score in assay [4] is -0.177 (inactive); in assay [10], -0.0118.
Regarding `COc1ccc(COC2OC[C@]3(C)[C@H]4C5=C(CN3C(=O)OC(C)(C)C)[C@H](C)C(CO)C(CO)C5CC[C@@H]24)cc1` (stereo not given in full), the z-score is -0.987 in [1]; 0.455 (inactive) in assay [2]; -2.38 (inactive) in [3]; 1.03 (inactive) in assay [5]; 0.903 (inactive) in [6]; -0.806 (inactive) in assay [7]. Besides, the results for the z-score in assay [8] and in assay [9] were -1.6 (inactive) and -1.19, respectively. Further, the results for the composite z-score in [4] and in assay [10] were -0.124 (inactive) and -0.02, respectively.
Consider `C=CCOC(=O)[C@H]1[C@@H]2C(=O)O[C@@H](c3ccccc3)[C@@H](c3ccccc3)N2[C@@H](c2ccc(OCCOC(=O)[C@@H]3C[C@@H]4C(=O)N[C@@H](CCCC[N+](C)(C)C)C(=O)N4[C@@H]3c3ccc(O)cc3)cc2)[C@]12C(=O)Nc1ccccc12`, for which the z-score was 0.863 in [1]; -3.17 (inactive) in assay [2]; 0.844 (inactive) in [3]; 0.988 (inactive) in assay [5]; 0.545 (inactive) in [6]; 0.0865 (inactive) in assay [7]. Further, the z-score was -0.661 (inactive) in [8] and 1.16 in assay [9]. Besides, the composite z-score is -2.77 (inactive) in assay [4] and 0.0055 in assay [10].
In the case of `COC(=O)[C@@]1(Cc2ccc(F)cc2)[C@H]2c3cc(C(=O)N4CCCC4)n(Cc4cc(C)n(C)n4)c3C[C@H]2CN1C(=O)c1ccccc1`, the z-score in [1] is -0.945; in [2], 0.603 (inactive); in assay [3], -0.642 (inactive); in [5], 0.964 (inactive); in [6] it was 0.279 (inactive); in [7], -0.375 (inactive). The z-score in assay [8] is -0.459 (inactive); in assay [9], -1.51. The results for the composite z-score in [4] and in assay [10] were -0.468 (inactive) and 0.17, respectively.
